Unmarked numbers belong to inactive results. For part of these data: Potency and affinity values are given separately. Activity calls are given as the source filed them. No rule for the calls is given here.
For efficacy in this document: 0% is about no effect.

The conditions of one assay: Ebola virus entry assay, green fluorescence channel.
In the case of `CCN1CCCC(OC(=O)C(c2ccccc2)c2ccccc2)C1` (stereo not drawn), the efficacy is 26.3%.

With `CCNC(=O)N1CCN(CCCC(c2ccc(F)cc2)c2ccc(F)cc2)CC1`, the efficacy is 111%.

On to `c1ccc(C(O[C@H]2CCCN(CCc3ccc4c(c3)OCO4)C2)c2ccccc2)cc1`, for which the efficacy is 57.8%.

For `CCCCCCCCCCCCCCNCCO`, the efficacy was 123%.

For `Cc1ccc([N+](=O)[O-])[c]2c1[O][Hg]2`, the efficacy was -177%.

On to `c1ccc2c(c1)Sc1ccccc1N2CC1CN2CCC1CC2` (stereo not drawn), for which the efficacy was -241%.

As for `Cc1c(Cl)c(=O)oc2cc(OP(=O)(OCCCl)OCCCl)ccc12`, the efficacy is 115%.

As for `COc1cc(C[C@@H](C)N)c(OC)cc1C`, the efficacy is 32.9%.

On to `CCC(=O)C(CCN(C)C)(c1ccccc1)c1ccccc1`, for which the efficacy was 68.8%.

Consider `CCN1C(=O)c2ccccc2C1Nc1ccc(OCCN2CCCCC2)cc1` (stereo not drawn), for which the efficacy is 33.9%.

Take `CN1CCC(=C2c3ccccc3CC(=O)c3sccc32)CC1`: the efficacy was 93.4%.

Regarding `CCc1cccc(N(C)C(N)=Nc2cccc3ccccc23)c1`, the efficacy was 108%.

Consider `CCCN(CCC)C(=O)C(CCC(=O)OCCCN1CCN(CCOC(=O)Cc2c(C)n(C(=O)c3ccc(Cl)cc3)c3ccc(OC)cc23)CC1)NC(=O)c1ccccc1` (stereo not drawn), for which the efficacy is 156%.

For `CCCCCCCCOc1ccccc1C(=O)Nc1ccc(C(=O)OCC[N+](C)(CC)CC)cc1`, the efficacy was -202%.

As to `COc1ccc2cc1Oc1ccc(cc1)C[C@H]1c3c(cc4c(c3Oc3cc5c(cc3OC)CCN(C)[C@@H]5C2)OCO4)CCN1C`, the efficacy was 73.2%.

For the molecule `O=C1OC2(c3ccccc31)c1cc(I)c(O)c(I)c1Oc1c2cc(I)c(O)c1I`, the efficacy was 162%.

`CN(C)CCOc1ccccc1Cc1ccccc1`: the efficacy was 74.8%.

On to `O=C(CCCN1CCC(O)(c2cccc(C(F)(F)F)c2)CC1)c1ccc(F)cc1`, for which the efficacy is 61.9%.

Turning to `Nc1ccc2cc3ccc(N)cc3nc2c1`, the efficacy is 154%.

`CN1C[C@H](C(=O)N[C@]2(C)O[C@@]3(O)[C@@H]4CCCN4C(=O)[C@H](Cc4ccccc4)N3C2=O)C[C@@H]2c3cccc4[nH]cc(c34)C[C@H]21`: the efficacy was 95.4%.

On to `CCCCCCCCNC(C)C(O)c1ccc(SC(C)C)cc1` (stereo not drawn), for which the efficacy was 48.4%.

Regarding `c1cc(CN2CCCCC2)cc(OCCCNc2nc3ccccc3s2)c1`, the efficacy was 69.1%.

Take `OC(CCCN1CCCCC1)(c1ccccc1)c1ccccc1`: the efficacy is 50.3%.

Turning to `N#C/C(=C1/SC[C@@H](c2ccc(Cl)cc2Cl)S1)n1ccnc1`, the efficacy was 68.3%.

Regarding `C[n+]1cc2c3c(ccc2c2ccc4cc5c(cc4c21)OCO5)OCO3`, the efficacy was -149%.

With `N/C(=N\N=C\c1ccc(Cl)cc1)N/N=C/c1ccc(Cl)cc1`, the efficacy was -188%.

As to `COc1ccc(-n2nc(CCC(=O)N(C)O)cc2-c2ccc(Cl)cc2)cc1`, the efficacy is 77.8%.

For `COCC(=O)O[C@]1(CCN(C)CCCc2nc3ccccc3[nH]2)CCc2cc(F)ccc2[C@@H]1C(C)C`, the efficacy was -180%.

With `CCCCN1CCCC1C(=O)Nc1c(C)cc(C)cc1C` (stereo not drawn), the efficacy is 111%.

For `C#C[C@]1(O)CC[C@H]2[C@@H]3CCC4=CC(=O)CCC4=C3C=C[C@@]21CC`, the efficacy was 138%.

With `COc1ccc2[nH]cc(CCN(C(C)C)C(C)C)c2c1`, the efficacy was 45.7%.

In the case of `CCCC(C(=O)OCCN(CC)CC)(c1ccccc1)c1ccccc1`, the efficacy was -182%.

Take `CCCCC[C@H](O)C=C[C@H]1[C@H](O)CC(=O)[C@H]1CC=CCCCC(=O)O`: the efficacy was 75.7%.

Take `Cc1cccc(N(C)C(=S)Oc2ccc3c(c2)C2CCC3C2)c1` (stereo not drawn): the efficacy was 40.9%.

As to `O=C1NCN(c2ccccc2)C12CCN(CCCC(c1ccc(F)cc1)c1ccc(F)cc1)CC2`, the efficacy is 83.4%.

On to `CC1CCCCN1CCCOC(=O)c1ccc(OC2CCCCC2)cc1` (stereo not drawn), for which the efficacy was 86.1%.

For `CCN(CC)CCOC(=O)C1(c2ccccc2)CCCC1`, the efficacy is 69.1%.

For the molecule `CN1CCC(N(Cc2ccccc2)c2ccccc2)CC1`, the efficacy was 45.7%.

For the molecule `NC(=NCCCCCCN=C(N)/N=C(\N)Nc1ccc(Cl)cc1)/N=C(\N)Nc1ccc(Cl)cc1`, the efficacy is -197%.

The conditions of a further assay: Ebola virus entry assay, blue channel fluorescence.
For `CCN1CCCC(OC(=O)C(c2ccccc2)c2ccccc2)C1` (stereo not drawn), the AC50 (as a rule, the concentration at which the activity in the assay is half-maximal) was 25.1 µM (active).

Turning to `CCNC(=O)N1CCN(CCCC(c2ccc(F)cc2)c2ccc(F)cc2)CC1`, the AC50 was 12.6 µM (active).

Take `c1ccc(C(O[C@H]2CCCN(CCc3ccc4c(c3)OCO4)C2)c2ccccc2)cc1`: the AC50 is 28.2 µM (active).

Consider `CCCCCCCCCCCCCCNCCO`, for which the AC50 was 15.8 µM (active).

As to `Cc1ccc([N+](=O)[O-])[c]2c1[O][Hg]2`, the AC50 is 1.78 µM (active).

Regarding `c1ccc2c(c1)Sc1ccccc1N2CC1CN2CCC1CC2` (stereo not drawn), the AC50 is 5.01 µM (active).

For `Cc1c(Cl)c(=O)oc2cc(OP(=O)(OCCCl)OCCCl)ccc12`, the outcome was inactive.

As for `COc1cc(C[C@@H](C)N)c(OC)cc1C`, the AC50 was 35.5 µM (active).

Turning to `CCC(=O)C(CCN(C)C)(c1ccccc1)c1ccccc1`, the AC50 was 28.2 µM (active).

Regarding `CCN1C(=O)c2ccccc2C1Nc1ccc(OCCN2CCCCC2)cc1` (stereo not drawn), the AC50 is 12.6 µM (active).

Consider `CN1CCC(=C2c3ccccc3CC(=O)c3sccc32)CC1`, for which the AC50 was 31.6 µM (active).

As for `CCc1cccc(N(C)C(N)=Nc2cccc3ccccc23)c1`, the AC50 is 20 µM (active).

In the case of `CCCN(CCC)C(=O)C(CCC(=O)OCCCN1CCN(CCOC(=O)Cc2c(C)n(C(=O)c3ccc(Cl)cc3)c3ccc(OC)cc23)CC1)NC(=O)c1ccccc1` (stereo not drawn), the AC50 is 6.31 µM (active).

As for `CCCCCCCCOc1ccccc1C(=O)Nc1ccc(C(=O)OCC[N+](C)(CC)CC)cc1`, the half-maximal activity concentration (AC50) is 10 µM (active).

In the case of `COc1ccc2cc1Oc1ccc(cc1)C[C@H]1c3c(cc4c(c3Oc3cc5c(cc3OC)CCN(C)[C@@H]5C2)OCO4)CCN1C`, the AC50 was 1.12 µM (active).

Turning to `O=C1OC2(c3ccccc31)c1cc(I)c(O)c(I)c1Oc1c2cc(I)c(O)c1I`, the outcome was inactive.

With `CN(C)CCOc1ccccc1Cc1ccccc1`, the concentration at half-maximal activity (AC50) is 3.55 µM (active).

On to `O=C(CCCN1CCC(O)(c2cccc(C(F)(F)F)c2)CC1)c1ccc(F)cc1`, for which the AC50 is 25.1 µM (active).

`Nc1ccc2cc3ccc(N)cc3nc2c1`: the AC50 is 39.8 µM (active).

Consider `CN1C[C@H](C(=O)N[C@]2(C)O[C@@]3(O)[C@@H]4CCCN4C(=O)[C@H](Cc4ccccc4)N3C2=O)C[C@@H]2c3cccc4[nH]cc(c34)C[C@H]21`, for which the AC50 was 28.2 µM (active).

Consider `CCCCCCCCNC(C)C(O)c1ccc(SC(C)C)cc1` (stereo not drawn), for which the AC50 was 14.1 µM (active).

Take `c1cc(CN2CCCCC2)cc(OCCCNc2nc3ccccc3s2)c1`: the AC50 was 12.6 µM (active).

For `OC(CCCN1CCCCC1)(c1ccccc1)c1ccccc1`, the AC50 is 10 µM (active).

On to `N#C/C(=C1/SC[C@@H](c2ccc(Cl)cc2Cl)S1)n1ccnc1`, for which the AC50 is 39.8 µM (active).

For the molecule `C[n+]1cc2c3c(ccc2c2ccc4cc5c(cc4c21)OCO5)OCO3`, the AC50 is 17.8 µM (active).

As to `N/C(=N\N=C\c1ccc(Cl)cc1)N/N=C/c1ccc(Cl)cc1`, the AC50 was 39.8 µM (active).

As to `COc1ccc(-n2nc(CCC(=O)N(C)O)cc2-c2ccc(Cl)cc2)cc1`, the AC50 was 11.2 µM (active).

On to `COCC(=O)O[C@]1(CCN(C)CCCc2nc3ccccc3[nH]2)CCc2cc(F)ccc2[C@@H]1C(C)C`, for which the AC50 is 2.24 µM (active).

On to `CCCCN1CCCC1C(=O)Nc1c(C)cc(C)cc1C` (stereo not drawn), for which the result was inactive.

With `C#C[C@]1(O)CC[C@H]2[C@@H]3CCC4=CC(=O)CCC4=C3C=C[C@@]21CC`, the AC50 is 20 µM (active).

For `COc1ccc2[nH]cc(CCN(C(C)C)C(C)C)c2c1`, the AC50 is 39.8 µM (active).

Take `CCCC(C(=O)OCCN(CC)CC)(c1ccccc1)c1ccccc1`: the AC50 is 3.16 µM (active).

Turning to `CCCCC[C@H](O)C=C[C@H]1[C@H](O)CC(=O)[C@H]1CC=CCCCC(=O)O`, the AC50 is 8.91 µM (active).

As for `Cc1cccc(N(C)C(=S)Oc2ccc3c(c2)C2CCC3C2)c1` (stereo not drawn), the AC50 is 39.8 µM (active).

On to `O=C1NCN(c2ccccc2)C12CCN(CCCC(c1ccc(F)cc1)c1ccc(F)cc1)CC2`, for which the AC50 is 1.41 µM (active).

As to `CC1CCCCN1CCCOC(=O)c1ccc(OC2CCCCC2)cc1` (stereo not drawn), the AC50 was 8.91 µM (active).

Regarding `CCN(CC)CCOC(=O)C1(c2ccccc2)CCCC1`, the AC50 is 28.2 µM (active).

`CN1CCC(N(Cc2ccccc2)c2ccccc2)CC1`: the AC50 is 7.08 µM (active).

As for `NC(=NCCCCCCN=C(N)/N=C(\N)Nc1ccc(Cl)cc1)/N=C(\N)Nc1ccc(Cl)cc1`, the AC50 is 39.8 µM (active).

For the origin of these results see PubChem BioAssay (NCATS).
